From PubChem BioAssay (NCI)
This is part of a sample that, as a whole, favours compounds with a hit. Of some 83,000 tested, about 20% had one in any assay.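 Plates (96-well) were seeded with cells, treated with compound at one concentration, and incubated for 48 hours before percent growth was determined.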 Values without a mark were called inactive. The source made the active and inactive calls. The calls were made as follows: active = growth percent below 10; inactive = the rest.

Assays:
Assay in all cases: NCI-60 one-dose screen, 48 h (100 = growth as untreated, 0 = no growth, -100 = all killed)
Conditions in all cases: 10 µM unless noted
[1] = test system: NCI-H23 lung
[2] = test system: NCI-H226 lung
[3] = test system: NCI-H322M lung
[4] = test system: HOP-62 NSCLC
[5] = test system: NCI-H460 lung
[6] = test system: NCI-H522 lung
[7] = test system: A549/ATCC NSCLC
[8] = test system: 786-0 renal
[9] = test system: COLO 205 colon
[10] = test system: DU-145 prostate
[11] = test system: MALME-3M melanoma
[12] = test system: MDA-MB-231 breast
[13] = test system: RXF 393 renal
[14] = test system: SF-268 CNS
[15] = test system: SF-295 CNS
[16] = test system: SF-539 CNS
[17] = test system: UACC-257 melanoma
[18] = test system: M14 melanoma
[19] = test system: K-562 leukemia
[20] = test system: HOP-92 NSCLC

Row | SMILES | growth [1] | growth [2] | growth [3] | growth [4] | growth [5] | growth [6] | growth [7] | growth [8] | growth [9] | growth [10] | growth [11] | growth [12] | growth [13] | growth [14] | growth [15] | growth [16] | growth [17] | growth [18] | growth [19] | growth [20]
1 | COc1ccc(C(=O)/C=C/c2ccccc2Br)cc1S(N)(=O)=O | -21.4% (active) | 21.5% | 20.6% | -18.7% (active) | 1.47% (active) | -67% (active) | -81.4% (active) | -78% (active) | -72.8% (active) | -31.7% (active) | 62.3% | -20.8% (active) | -70% (active) | 14.2% | -76.6% (active) | -74.9% (active) | 15.5% | -11.7% (active) |  | 
2 | C=C1CCC2C3(C)COC(c4ccccc4F)OC3CCC2(C)C1CC(O)C1=CCOC1=O (stereo not drawn) | 80% | 83.6% | 99.5% | 88.2% | 82.3% | -50.3% (active) | 67.7% | 14.7% | 22.5% | 67.2% | 92.9% | 77.7% | 50.7% | 103% | 77.2% | 16.3% | 75.1% | 26.5% | 21.3% | 
3 | NS(=O)(=O)c1ccc(N=Nc2c(O)n(CC(=O)Nc3ccccc3)c3ccccc23)cc1 | -19.1% (active) | 25.3% | 52% | 10.8% |  | 31.6% | 0.913% (active) | 1.52% (active) | 27.6% | 21.2% | 20.7% | -9.74% (active) | 48.9% | 75.3% | 13.3% | -27.2% (active) | 61.5% | 11.2% | 14.7% | 77.3%
4 | Cc1ccc(C(SCCNCc2cc(N(C)C)ccn2)(c2ccccc2)c2ccccc2)cc1 | -35.8% (active) | -6.05% (active) | 23.1% | -1.31% (active) |  | -78.8% (active) | -3.31% (active) | -76.6% (active) | -71.6% (active) | -8% (active) | -94.4% (active) | -56.9% (active) | -47.3% (active) | -2.09% (active) | -96.1% (active) | -99.1% (active) | -65.4% (active) | -84.3% (active) | -42.7% (active) | -25.4% (active)
5 | COc1cc(C2CC(c3cc(OC)c(OC)c(OC)c3)=NN2C(C)=O)ccc1OCc1ccc(F)cc1 (stereo not drawn) | 56.7% | 49.8% | 66.1% | 74.2% |  | 42.1% | 50.8% | 57.8% | 58.5% | 70.6% | 81.8% | 61% | 73.7% | 72% | 37.7% | 61.9% | 68.6% | 59.9% | 28% | 17.3%
6 | CN(C)c1nc(NCCNS(=O)(=O)c2ccc(C3=Nc4c(N)nc(N)nc4NC(c4ccc(F)cc4)C3)cc2)nc(Nc2ccc(F)cc2)n1 (stereo not drawn) | 64.5% | 53% | 63.3% | 72.4% | 21.7% | 42.1% | 66.3% | 30.2% | 37.9% | 54.2% | 47.1% | 20.8% | 16.5% | 31.9% | 57.3% | -25.3% (active) | 59.3% | 28% | 3.61% (active) | 
7 | COc1ccc(NC(=O)[C@H](CO)NC(=O)OC(C)(C)C)cc1C(=O)Nc1cccc(C2CC(=O)c3c(cc(OC)c(OC)c3OC)O2)c1 (stereo partly drawn) | 50.7% | 48.1% | 81.1% | 83% |  | 31.4% | 68.8% | 68.3% | 77.2% | 58.4% | 61.4% | 41.9% | 53% | 65.1% | 69.1% | 79.1% | 75.3% | 66% | 28.4% | 81.9%
8 | N#Cc1c(-c2ccccc2Cl)cc(-c2ccc3ccccc3c2)[nH]c1=O | 38.8% | -24.5% (active) | 28.1% | -7.48% (active) | -13.8% (active) | 85% | 17.5% | -40.9% (active) | 108% | 49% | 12.9% |  | -6.69% (active) | 22.5% | 1.62% (active) | 16.5% | 70.3% | 25.1% | 62% | 
9 | NS(=O)(=O)c1ccc(-n2cc(-c3cccc(NC(=O)c4ccc(Cl)c(C(F)(F)F)c4)c3)nn2)cc1 | -4.59% (active) | 10% | 33.4% | 3.02% (active) | 18.1% | 45.8% | 4.33% (active) | 22.5% | 2.2% (active) | 18.3% | 39.9% | -5.26% (active) |  | 29.4% | 7.53% (active) | -38.8% (active) | 39.1% | 16.2% |  | 
10 | O=C(Nc1ccccc1)N1CCN(c2cc(-c3cn(-c4ccccc4)nc3-c3cccc(O)c3)ccn2)CC1 | 71% | 75.4% | 104% | 80.8% | 70% | 74.1% | 53.9% | 94.6% | 45.1% | 95.3% | 84% | 82.4% | 90.8% | 114% | 54.8% | 89.5% | 97.4% | 69.4% | 29.5% | 
11 | CC(=O)c1cccc(NC(=O)CCC(=O)NS(=O)(=O)c2ccc(C)cc2)c1 | 108% | 108% | 109% | 98.6% | 120% | 102% | 100% | 105% | 113% | 122% | 103% | 107% | 132% | 134% | 104% | 105% | 103% | 102% | 101% | 
12 | COc1ccc(-c2ccc(SCC(=O)NCCc3ccc(S(N)(=O)=O)cc3)nn2)cc1 | 64.2% | 77% | 96.2% | 81.3% | 107% | 70% | 86.6% | 85.8% | 95.4% | 96.1% | 89.3% | 92.6% | 80.2% | 103% | 84.9% | 88.7% | 55.3% | 99.7% | 54.1% | 
13 | Cc1cc(=O)oc2cc(OCCCCOc3ccc(/C=C/C(=O)Nc4ccccc4N)cc3)ccc12 | 76% | 47.9% | 82.2% | 69.7% | 45.2% | 35.7% | 46.9% | 49.5% | 44.9% | 65.7% | 90.8% | 48.2% | 90.9% | 49.4% | 63.1% | 53.1% | 82.4% | 79.5% | 35% | 
14 | CCCCCCCCc1ccc(S(=O)(=O)Nc2ccc(CC)cc2C(=O)O)cc1 | 97.3% | 88% | 95.2% | 99.6% | 96.7% | 91.4% | 91.9% | 103% | 121% | 105% | 98.2% | 102% | 109% | 97.4% | 81.2% | 101% | 91.1% | 99.1% | 83% | 
15 | N#Cc1c(-c2cccnc2)cc(-c2ccc3ccccc3c2)[nH]c1=O | 77% | 81.9% | 90.1% | 91.8% | 83.7% | 66.2% | 85.1% | 11.9% | 115% | 80.2% | 94.8% |  | 50.6% | 71.7% | 71.4% | 7.22% (active) | 105% | 116% | 86.6% | 
16 | CSc1ccc(NC(=O)c2ccc3nn(/C(C#N)=C/c4ccccn4)nc3c2)cc1 | -90.9% (active) | -90.5% (active) | -54.5% (active) | -70.3% (active) | -64.5% (active) | -84.6% (active) | -71.8% (active) | -84.7% (active) | -79% (active) | -100% (active) | -89.4% (active) |  | -94.9% (active) | -40% (active) | -95.7% (active) | -95% (active) | -89.3% (active) | -86% (active) | -13.4% (active) | 
